Usually inhibition stands for the relative decrease from the control value, in per cent.

Data on six compounds can be found in ChEMBL document CHEMBL1961873, “Compounds: GSK PKIS; Assays: Nanosyn kinase panel” (2012).

In test [1] the target is Rho-associated protein kinase 1 (Homo sapiens) (UniProt Q13464). The note with it: at 1 µM.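 Also: reported values are mean percent inhibition of ROCK1.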
Test [2] has as its target Rho-associated protein kinase 2 (Homo sapiens) (UniProt O75116). The note with it: at 0.1 µM.
Test [3] has the same target. To be noted: at 1 µM.
The target in test [4] is Ribosomal protein S6 kinase alpha-1 (Homo sapiens) (UniProt Q15418). To be noted: at 0.1 µM.
The target is the same in test [5]. The note with it: at 1 µM.
For test [6], the target named is Ribosomal protein S6 kinase alpha-3 (Homo sapiens) (UniProt P51812). The note with it: at 0.1 µM.
The target is the same in test [7]. The note with it: at 1 µM.
In test [8] the target is Ribosomal protein S6 kinase alpha-2 (Homo sapiens) (UniProt Q15349). The note with it: at 0.1 µM.
Test [9] has the same target. The note with it: at 1 µM.
Test [10] addresses Ribosomal protein S6 kinase alpha-6 (Homo sapiens) (UniProt Q9UK32). The note with it: at 0.1 µM.
The target is the same in test [11]. The note with it: at 1 µM.
The target in test [12] is T1, Serine/threonine-protein kinase Sgk1 (Homo sapiens) (UniProt O00141).
T1 sequence (whole entry): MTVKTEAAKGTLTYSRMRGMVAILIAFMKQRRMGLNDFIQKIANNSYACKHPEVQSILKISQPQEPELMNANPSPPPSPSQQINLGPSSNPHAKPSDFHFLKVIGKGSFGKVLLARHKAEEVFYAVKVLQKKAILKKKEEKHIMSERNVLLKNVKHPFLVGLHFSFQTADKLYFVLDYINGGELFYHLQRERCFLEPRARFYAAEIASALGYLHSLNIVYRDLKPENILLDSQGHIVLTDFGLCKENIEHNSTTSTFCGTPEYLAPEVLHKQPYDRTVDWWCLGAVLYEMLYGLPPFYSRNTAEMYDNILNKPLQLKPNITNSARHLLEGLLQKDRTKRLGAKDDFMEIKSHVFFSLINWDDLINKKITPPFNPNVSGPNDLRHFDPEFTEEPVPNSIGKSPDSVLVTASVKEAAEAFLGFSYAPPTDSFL
The note with it: at 0.1 µM.

The target in test [13] is T1, Serine/threonine-protein kinase Sgk1 (Homo sapiens). To be noted: at 1 µM.
For test [14], the target named is T2, Serine/threonine-protein kinase Sgk2 (Homo sapiens) (UniProt Q9HBY8).
T2 sequence (whole entry): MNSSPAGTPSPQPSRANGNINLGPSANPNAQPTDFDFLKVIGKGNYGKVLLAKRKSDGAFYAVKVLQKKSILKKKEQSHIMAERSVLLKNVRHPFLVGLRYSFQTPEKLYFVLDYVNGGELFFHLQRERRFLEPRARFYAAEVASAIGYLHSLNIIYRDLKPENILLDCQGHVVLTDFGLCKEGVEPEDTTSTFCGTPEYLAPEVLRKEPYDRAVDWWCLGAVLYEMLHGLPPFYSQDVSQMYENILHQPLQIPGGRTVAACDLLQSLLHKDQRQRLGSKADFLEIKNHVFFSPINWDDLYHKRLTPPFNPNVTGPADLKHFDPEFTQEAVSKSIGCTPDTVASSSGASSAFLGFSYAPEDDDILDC
To be noted: at 0.1 µM.

In test [15] the target is T2, Serine/threonine-protein kinase Sgk2 (Homo sapiens). The note with it: at 1 µM.
Test [16] has as its target T3, Serine/threonine-protein kinase Sgk3 (Homo sapiens) (UniProt Q96BR1).
T3 sequence (whole entry): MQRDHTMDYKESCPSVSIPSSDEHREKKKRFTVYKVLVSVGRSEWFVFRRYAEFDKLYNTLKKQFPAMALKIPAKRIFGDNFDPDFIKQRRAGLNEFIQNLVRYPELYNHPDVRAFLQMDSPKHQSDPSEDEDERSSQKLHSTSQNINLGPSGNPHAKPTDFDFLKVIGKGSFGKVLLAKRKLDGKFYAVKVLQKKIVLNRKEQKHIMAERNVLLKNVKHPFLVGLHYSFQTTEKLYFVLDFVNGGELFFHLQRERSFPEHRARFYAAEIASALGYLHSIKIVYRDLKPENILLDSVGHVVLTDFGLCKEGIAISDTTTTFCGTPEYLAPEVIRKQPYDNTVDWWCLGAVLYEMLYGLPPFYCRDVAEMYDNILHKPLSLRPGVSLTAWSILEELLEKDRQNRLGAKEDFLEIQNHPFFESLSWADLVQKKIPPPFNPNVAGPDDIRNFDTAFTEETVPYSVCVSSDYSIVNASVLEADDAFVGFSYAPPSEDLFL
To be noted: at 0.1 µM.

Test [17] has as its target T3, Serine/threonine-protein kinase Sgk3 (Homo sapiens). The note with it: at 1 µM.
For test [18], the target named is 5'-AMP-activated protein kinase catalytic subunit alpha-1 (Homo sapiens) (UniProt Q13131). The note with it: at 0.1 µM.
The target is the same in test [19]. To be noted: at 1 µM.
The target in test [20] is 5'-AMP-activated protein kinase catalytic subunit alpha-2 (Homo sapiens) (UniProt P54646). The note with it: at 0.1 µM.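 Also: mean inhibition measured on the AMPK complex of alpha2, beta1 and gamma1 subunits.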

Sequence of Ribosomal protein S6 kinase alpha-3 (Homo sapiens) (P51812 whole entry): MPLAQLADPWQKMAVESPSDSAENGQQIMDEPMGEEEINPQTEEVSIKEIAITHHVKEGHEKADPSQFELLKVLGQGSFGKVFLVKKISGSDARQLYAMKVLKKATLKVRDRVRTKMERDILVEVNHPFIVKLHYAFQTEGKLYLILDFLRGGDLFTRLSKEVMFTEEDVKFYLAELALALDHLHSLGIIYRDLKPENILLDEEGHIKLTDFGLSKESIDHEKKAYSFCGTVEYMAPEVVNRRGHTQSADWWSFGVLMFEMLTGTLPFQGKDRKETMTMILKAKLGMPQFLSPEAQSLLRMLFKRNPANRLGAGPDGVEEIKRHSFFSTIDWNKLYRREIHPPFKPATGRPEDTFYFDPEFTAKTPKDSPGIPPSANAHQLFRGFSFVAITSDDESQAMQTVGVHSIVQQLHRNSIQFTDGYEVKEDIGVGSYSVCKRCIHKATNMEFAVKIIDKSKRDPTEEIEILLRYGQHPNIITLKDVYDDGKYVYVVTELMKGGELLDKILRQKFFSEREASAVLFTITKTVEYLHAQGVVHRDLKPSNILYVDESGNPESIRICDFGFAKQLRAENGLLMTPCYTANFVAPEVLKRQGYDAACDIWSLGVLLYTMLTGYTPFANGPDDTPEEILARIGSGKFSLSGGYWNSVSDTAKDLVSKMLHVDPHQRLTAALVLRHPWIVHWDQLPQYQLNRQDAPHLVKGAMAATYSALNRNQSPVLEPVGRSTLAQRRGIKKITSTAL
Sequence of Rho-associated protein kinase 2 (Homo sapiens) (O75116 whole entry, looked up): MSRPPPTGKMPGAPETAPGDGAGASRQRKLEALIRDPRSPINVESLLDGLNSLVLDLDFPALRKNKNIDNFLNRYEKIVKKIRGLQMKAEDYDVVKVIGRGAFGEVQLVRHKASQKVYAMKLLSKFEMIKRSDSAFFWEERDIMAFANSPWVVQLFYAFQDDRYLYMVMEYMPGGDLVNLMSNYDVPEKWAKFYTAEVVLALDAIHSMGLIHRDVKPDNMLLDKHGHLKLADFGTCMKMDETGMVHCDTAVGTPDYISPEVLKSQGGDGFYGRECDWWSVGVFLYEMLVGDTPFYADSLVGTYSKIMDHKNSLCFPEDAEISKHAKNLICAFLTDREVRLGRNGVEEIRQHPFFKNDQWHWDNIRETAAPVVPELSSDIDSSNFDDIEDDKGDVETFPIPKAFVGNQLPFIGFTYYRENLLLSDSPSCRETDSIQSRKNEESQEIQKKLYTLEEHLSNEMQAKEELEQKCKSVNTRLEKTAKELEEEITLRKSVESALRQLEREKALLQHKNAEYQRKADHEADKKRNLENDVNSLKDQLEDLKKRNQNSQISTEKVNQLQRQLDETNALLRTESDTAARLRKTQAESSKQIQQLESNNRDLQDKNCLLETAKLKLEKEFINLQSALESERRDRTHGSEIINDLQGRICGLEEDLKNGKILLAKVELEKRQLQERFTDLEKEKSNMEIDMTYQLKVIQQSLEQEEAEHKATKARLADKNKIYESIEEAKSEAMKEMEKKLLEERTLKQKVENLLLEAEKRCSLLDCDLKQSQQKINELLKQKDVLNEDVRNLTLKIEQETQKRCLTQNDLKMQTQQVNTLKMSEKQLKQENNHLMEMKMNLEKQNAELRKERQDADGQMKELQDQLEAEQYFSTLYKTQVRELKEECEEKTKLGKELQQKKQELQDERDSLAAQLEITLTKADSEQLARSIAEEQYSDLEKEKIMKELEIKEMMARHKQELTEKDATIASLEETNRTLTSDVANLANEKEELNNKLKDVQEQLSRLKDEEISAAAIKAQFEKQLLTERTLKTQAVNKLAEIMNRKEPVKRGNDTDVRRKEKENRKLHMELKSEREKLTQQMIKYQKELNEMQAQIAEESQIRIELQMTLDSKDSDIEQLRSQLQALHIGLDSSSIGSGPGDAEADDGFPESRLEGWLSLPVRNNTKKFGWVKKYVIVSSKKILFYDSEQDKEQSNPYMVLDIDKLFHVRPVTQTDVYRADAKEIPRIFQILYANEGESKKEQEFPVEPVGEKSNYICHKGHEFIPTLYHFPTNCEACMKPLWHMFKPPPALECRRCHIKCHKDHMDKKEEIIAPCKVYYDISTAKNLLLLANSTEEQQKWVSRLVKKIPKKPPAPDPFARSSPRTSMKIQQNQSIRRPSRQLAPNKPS
Sequence of Ribosomal protein S6 kinase alpha-2 (Homo sapiens) (Q15349 whole entry): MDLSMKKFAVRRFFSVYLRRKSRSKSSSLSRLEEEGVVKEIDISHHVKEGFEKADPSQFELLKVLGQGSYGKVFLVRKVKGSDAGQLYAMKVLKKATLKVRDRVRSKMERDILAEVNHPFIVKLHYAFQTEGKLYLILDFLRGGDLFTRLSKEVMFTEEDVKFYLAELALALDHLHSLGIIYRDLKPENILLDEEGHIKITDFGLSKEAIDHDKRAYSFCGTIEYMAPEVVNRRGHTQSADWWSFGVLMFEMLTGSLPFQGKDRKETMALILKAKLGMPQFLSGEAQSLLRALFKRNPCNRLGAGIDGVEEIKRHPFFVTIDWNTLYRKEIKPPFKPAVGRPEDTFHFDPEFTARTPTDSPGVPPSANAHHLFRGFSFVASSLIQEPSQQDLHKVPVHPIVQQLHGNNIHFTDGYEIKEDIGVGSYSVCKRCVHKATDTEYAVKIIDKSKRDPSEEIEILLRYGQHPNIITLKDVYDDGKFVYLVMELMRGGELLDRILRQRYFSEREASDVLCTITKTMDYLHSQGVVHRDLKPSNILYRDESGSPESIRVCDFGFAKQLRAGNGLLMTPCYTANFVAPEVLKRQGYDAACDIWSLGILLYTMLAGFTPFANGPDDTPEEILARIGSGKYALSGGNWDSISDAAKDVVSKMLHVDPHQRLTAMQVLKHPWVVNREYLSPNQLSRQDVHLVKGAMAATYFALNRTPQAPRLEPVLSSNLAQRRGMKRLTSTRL
Sequence of Rho-associated protein kinase 1 (Homo sapiens) (Q13464 2-1354 limits assumed): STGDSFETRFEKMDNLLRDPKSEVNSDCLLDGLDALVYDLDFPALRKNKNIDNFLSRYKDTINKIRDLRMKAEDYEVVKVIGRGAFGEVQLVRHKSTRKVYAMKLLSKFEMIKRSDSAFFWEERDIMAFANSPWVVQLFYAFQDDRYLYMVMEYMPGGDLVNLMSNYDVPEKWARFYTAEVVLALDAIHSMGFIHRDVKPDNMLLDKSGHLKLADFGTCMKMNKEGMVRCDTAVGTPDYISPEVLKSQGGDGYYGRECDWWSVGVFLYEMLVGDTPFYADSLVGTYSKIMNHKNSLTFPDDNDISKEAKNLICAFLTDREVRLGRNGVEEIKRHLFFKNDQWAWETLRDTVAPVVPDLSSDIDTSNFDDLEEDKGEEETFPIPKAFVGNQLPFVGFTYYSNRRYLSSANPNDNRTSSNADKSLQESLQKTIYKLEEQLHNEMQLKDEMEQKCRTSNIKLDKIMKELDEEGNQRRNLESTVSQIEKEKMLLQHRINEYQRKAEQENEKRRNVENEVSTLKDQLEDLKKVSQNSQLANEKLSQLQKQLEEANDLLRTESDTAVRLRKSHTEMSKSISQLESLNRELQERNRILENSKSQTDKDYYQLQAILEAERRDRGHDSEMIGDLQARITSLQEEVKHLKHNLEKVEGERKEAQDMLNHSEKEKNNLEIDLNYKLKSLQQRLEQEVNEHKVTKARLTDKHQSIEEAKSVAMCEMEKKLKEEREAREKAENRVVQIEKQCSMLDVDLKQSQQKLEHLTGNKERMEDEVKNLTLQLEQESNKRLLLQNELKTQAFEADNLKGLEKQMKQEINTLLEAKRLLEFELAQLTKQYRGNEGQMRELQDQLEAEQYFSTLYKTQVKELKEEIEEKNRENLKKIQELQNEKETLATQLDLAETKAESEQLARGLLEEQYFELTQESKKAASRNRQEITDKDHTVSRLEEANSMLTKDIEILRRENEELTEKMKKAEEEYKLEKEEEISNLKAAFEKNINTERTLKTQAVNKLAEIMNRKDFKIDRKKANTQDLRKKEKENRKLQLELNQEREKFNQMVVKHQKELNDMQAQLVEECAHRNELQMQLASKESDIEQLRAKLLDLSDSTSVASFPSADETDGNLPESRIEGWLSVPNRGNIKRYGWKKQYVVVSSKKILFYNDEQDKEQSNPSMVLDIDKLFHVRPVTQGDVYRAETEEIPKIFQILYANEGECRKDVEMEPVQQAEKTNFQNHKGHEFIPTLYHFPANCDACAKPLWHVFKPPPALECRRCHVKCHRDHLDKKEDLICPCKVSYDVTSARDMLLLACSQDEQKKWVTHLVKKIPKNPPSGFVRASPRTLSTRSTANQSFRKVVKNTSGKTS
Sequence of Ribosomal protein S6 kinase alpha-1 (Homo sapiens) (Q15418 whole entry): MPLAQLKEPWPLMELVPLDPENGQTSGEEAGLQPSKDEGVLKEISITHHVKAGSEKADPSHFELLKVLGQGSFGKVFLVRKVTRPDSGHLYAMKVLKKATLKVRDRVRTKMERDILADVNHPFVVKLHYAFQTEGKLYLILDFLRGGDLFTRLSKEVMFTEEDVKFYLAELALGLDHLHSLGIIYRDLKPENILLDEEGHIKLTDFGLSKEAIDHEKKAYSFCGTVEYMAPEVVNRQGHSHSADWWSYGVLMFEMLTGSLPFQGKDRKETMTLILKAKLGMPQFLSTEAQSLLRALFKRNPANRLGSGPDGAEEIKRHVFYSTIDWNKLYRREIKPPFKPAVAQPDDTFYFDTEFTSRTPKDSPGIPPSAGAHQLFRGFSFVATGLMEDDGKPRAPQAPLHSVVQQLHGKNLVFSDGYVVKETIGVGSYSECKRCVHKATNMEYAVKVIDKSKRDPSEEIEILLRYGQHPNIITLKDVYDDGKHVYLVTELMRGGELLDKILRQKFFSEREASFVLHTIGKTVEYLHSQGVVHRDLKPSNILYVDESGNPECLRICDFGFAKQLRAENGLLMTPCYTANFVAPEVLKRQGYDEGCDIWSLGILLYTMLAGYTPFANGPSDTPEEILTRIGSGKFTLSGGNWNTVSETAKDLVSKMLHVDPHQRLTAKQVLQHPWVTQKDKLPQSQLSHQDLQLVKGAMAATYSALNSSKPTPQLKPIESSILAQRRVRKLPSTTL

As for `COC(=O)Nc1nc2cc(Oc3ccc(NC(=O)Nc4cccc(Br)c4)cc3)ccc2[nH]1`, the inhibition in [1] amounted to 7.16%; in test [2] it was 3.44%; in test [3] it was 6.83%; in test [4], 1.44%; in test [5], 1.53%; in test [6], 1.69%. For the same compound, the inhibition is 0.56% in test [7]; 1.65% in test [8]; 2.4% in [9]; 1.97% in test [10]; 1.35% in test [11]; 4.42% in test [12]. The inhibition in test [13] came to 6.16%; in test [14], 2.07%; in [15], 3.07%; in [16], 2.77%; in test [17], 3.45%; in test [18] it was 2.86%. Further, the results for the inhibition in [19] and in [20] were 2.58% and 0.56%, respectively.
Turning to `CCCN1CCCC(c2ccc(Nc3nc(Nc4cc(F)ccc4C(N)=O)c4cc[nH]c4n3)c(OC)c2)C1` (stereo not given), the inhibition came to 67.7% in test [1]; 27.2% in test [2]; 71.3% in test [3]; 35.1% in [4]; 72.5% in [5]; 22.6% in [6]. For the same compound, the inhibition in [7] turned out to be 40.2%; in test [8] it was 9.15%; in [9], 38%; in test [10], 19.7%; in [11], 54.1%; in [12], 3.79%. Further, the inhibition in test [13] amounted to 4.78%; in test [14] it was 1.44%; in [15], 6.37%; in test [16], 4.46%; in [17] it was 0.16%; in [18], 6.07%. For the same compound, the values for the inhibition in test [19] and in [20] were 20.3% and 4.5%, respectively.
As for `C[C@@H](Oc1cc(-n2cnc3ccc(OCC4CCN(C)CC4)cc32)sc1C(N)=O)c1ccccc1C(F)(F)F`, the inhibition worked out at 12% in [1]; 1.51% in [2]; 12% in test [3]; 5.1% in test [4]; 32.7% in [5]; 11.8% in test [6]. In addition, the inhibition in test [7] came to 52%; in test [8], 3.14%; in test [9], 30.9%; in test [10] it was 13.2%; in test [11], 54.9%; in [12], 0.5%. In addition, the inhibition in [13] is 2.02%; in test [14] it was -2.58%; in test [15], -0.14%; in test [16] it was -1.97%; in test [17], -2.55%; in [18], 5.76%. Further, the results for the inhibition in [19] and in [20] were 32.6% and 2.88%, respectively.
Turning to `CCn1c(-c2nonc2N)nc2ccc(F)cc21`, the inhibition in test [1] was 9.21%; in test [2], 5.67%; in test [3] it was 19%; in test [4], 4.37%; in test [5], 21%; in [6], 2.79%. Further, the inhibition came to 9.91% in [7]; 2.93% in test [8]; 14% in test [9]; 1.56% in test [10]; 3.11% in [11]; 4.63% in [12]. The inhibition in test [13] was determined as 5.34%; in [14], 0.38%; in test [15], 7.92%; in test [16], 4.43%; in test [17], 9.8%; in test [18] it was 5.34%. For the same compound, the inhibition is 5.71% in test [19] and 4.08% in test [20].
In the case of `Cc1ccc(NC(=O)CC2CC2)cc1-c1ccc(C(=O)NCC2CC2)cc1`, the inhibition in test [1] worked out at 2.07%; in [2], 3.27%; in [3] it was 5.25%; in [4] it was 1.91%; in [5], 2.35%; in test [6], 0.73%. For the same compound, the inhibition was 1.14% in test [7]; 1.88% in test [8]; 2.04% in test [9]; 1.16% in [10]; 1% in [11]; 2.06% in test [12]. In addition, the inhibition came to 4.1% in test [13]; 4.31% in test [14]; 1.34% in [15]; 2.72% in test [16]; 0.18% in test [17]; 1.98% in [18]. For the same compound, the inhibition in [19] came out at 3.58%; in test [20] it was 1%.
As for `Cc1nc(-c2ccccc2)n2nc(NCCCN3CCOCC3)ncc12`, the inhibition was 0.26% in test [1]; 2.1% in test [2]; 0.91% in [3]; 1.44% in test [4]; 5.36% in [5]; 2.6% in test [6]. Moreover, the inhibition in [7] is 7.74%; in [8], 3.24%; in test [9], 7.6%; in test [10] it was 2.39%; in test [11] it was 12.8%; in test [12] it was 2.86%. For the same compound, the inhibition in test [13] is 2.79%; in test [14] it was 2.32%; in test [15], 0.65%; in [16], 0.22%; in test [17] it was 1.99%; in test [18] it was 2.89%. Besides, the inhibition in test [19] stood at 6.04%; in [20], 3.08%.
